Measured values from PubChem BioAssay (NCI).
The panel holds about 79,000 compounds, 15% with a hit somewhere; the sample as a whole holds those more often. Active and inactive are the calls of the source. Rule as the data show it: active = growth inhibition above about 70%; inactive = the rest.

Experiment: NCI Yeast Anticancer Drug Screen. Data for the rad50 strain (AID 155);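 also: 0% = growth of vehicle-only cultures of the same strain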
Settings: S. cerevisiae rad50 strain growth inhibition; at 50.0 µM; stronger effect = higher value
Summary of the method: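 Relative growth inhibition (compound vs vehicle) was measured in yeast with a defined repair-gene alteration.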

| SMILES | growth inhibition |
| --- | --- |
| CC(=O)C1SCC[S+]1C (stereo not given) | -19.8% (inactive) |
| C=CS(=O)(=O)c1ccc(NC(=O)Nc2ccc(Cl)cc2)cc1 | -0.55% (inactive) |
| Cc1ccc(C(=O)C2CC2c2ccccc2)cc1 (stereo not given) | 6.05% (inactive) |
| O=C1NCC2Cc3ccccc3C(c3ccccc3)=C12 (stereo not given) | -1.6% (inactive) |
| OCCOc1ccc(Cl)cc1Cl | -6% (inactive) |
| Nn1c(=S)[nH]nc(/C=C/c2ccc3c(c2)OCO3)c1=O | 38.9% (inactive) |
| CCCS(=O)(=O)CCC(=O)c1cccs1 | -0.05% (inactive) |
| COC(=O)C(=C/c1ccc(OC)cc1)/C(C(=O)O)=C(/C)c1ccccc1 | 9.9% (inactive) |
| O=C1CC(C2OCOC3COCOC32)CC(=O)N1 (stereo not given) | 4.15% (inactive) |
| O=C(CCl)Nc1ccc(O)c2ccccc12 | 14.8% (inactive) |
| CCN(CC)CCCNc1cc(O)cc2cccnc12 | -1.5% (inactive) |
| CC12CC3CC(C)(C1)CC(N=[N+]=[N-])(C3)C2 | -27.4% (inactive) |
| C=C1C(=O)O[C@H]2/C=C(/C)C3=CC(=O)[C@@](C)(C[C@@H](OC(=O)/C(C)=C\C)C12)O3 (stereo not given in full) | 73.5% (active) |
| CSC1(C)C(=O)Nc2cc(C(F)(F)F)ccc21 (stereo not given) | 17.6% (inactive) |
| O=C1CC2C(=O)N(Cc3ccccc3)C(=O)C2C(=O)N1 (stereo not given) | -3.1% (inactive) |
| COc1ccc(N2CCN(CC(O)COc3ccc(Cl)cc3)CC2)cc1 (stereo not given) | 70.8% (active) |
| CC(C)=Cc1cc(C(=O)Nc2ccc(Cl)c(Cl)c2)nc(N)n1 | -25.2% (inactive) |
| Cc1cc(C)c2c(=O)c3c(oc2c1)O[C@@](C)(CO)C[C@@H]3c1ccccc1 | 1.15% (inactive) |
| COc1ccc(C2=C/C(=C/c3cccs3)C(=O)O2)cc1 | -14.2% (inactive) |
| N#CC(=C1c2ccccc2-c2ccccc21)c1ccccc1 | -14.2% (inactive) |

| SMILES | growth inhibition |
| --- | --- |
| Cc1ccccc1NC(=O)NN | -32.1% (inactive) |
| CCC(C)N(C(C)=O)C(C)CC (stereo not given) | -4.15% (inactive) |
| CC(C)(Oc1ccc(Cl)cc1)C(=O)NC1CC(C)(C)N(O)C(C)(C)C1 | -0.4% (inactive) |
| c1ccc(N=C2N=c3ccccc3=C2c2c(Nc3ccccc3)[nH]c3ccccc23)cc1 | 20.4% (inactive) |
| CC(C)N(CC(=O)NC(=O)c1ccccc1)Cc1ccccc1 | 3.5% (inactive) |
| Nc1nc2c(nc(OCc3ccccc3)n2C2OC(CO)C(O)C2O)c(=O)[nH]1 (stereo not given) | 23.5% (inactive) |
| Clc1cnnc(Cl)c1N/N=C/c1ccco1 | 11.6% (inactive) |
| COc1ccc(C(=O)O/N=C2/CCC/C2=C\c2ccccc2)cc1 | 13.8% (inactive) |
| COC(=O)c1nnn(-c2c(C)cccc2C(C)C)c1C(=O)c1ccccc1 | 6% (inactive) |
| O=C1O[C@@H](c2ccccc2)C[C@@H]1CN1CCOCC1 | 24.4% (inactive) |
| Cc1ccc2c(c1)C(C(C)C)CCC2(C)C (stereo not given) | 5.3% (inactive) |
| CC1(O)c2ccccc2-c2nc3ccccc3nc21 (stereo not given) | 15.1% (inactive) |
| Nc1cccc(=O)[nH]1 | 6.3% (inactive) |
| CCCCc1c2c(nc3c1CCC/C3=C\c1ccccc1)C(=O)CCC2 | 15.8% (inactive) |
| Cn1ncc2c(=S)nc[nH]c21 | -15.2% (inactive) |
| CCC1(C(Cl)(Cl)Cl)C=CC(=O)C=C1 | 13% (inactive) |
| O=C(O)C1OC1(c1ccccc1Cl)c1ccccc1Cl (stereo not given) | 7.3% (inactive) |
| O=S(=O)(CS(=O)(=O)c1ccccc1Br)c1ccccc1Br | -7.65% (inactive) |
| Cc1nc2c(Cl)cc(Cl)cc2c(Cl)c1CCCl | 29.9% (inactive) |
| CC(C)CCCC(C)C1CCC2C3CC=C4CC(OC5CCC6(C)C(=CCC7C6CCC6(C)C(C(C)CCCC(C)C)CCC76)C5)CCC4(C)C3CCC12C (stereo not given) | -0.05% (inactive) |
